# Measurements: the supplement of paper PMC10498489
# The whole screen tested about 2,300 compounds, of which about 330 (14%) showed activity. These entries were drawn from the full list. Unmarked numbers belong to inactive results.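 Rule for the calls: active = median modified Z-score above 1.96; inactive = 1.96 or below.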
# System: HepG2 Srxn1-GFP reporter cells (+30 nM CDDO-Me)
# Assay: Srxn1-GFP intensity median modified Z-score relative to plate median; higher = stronger NRF2 / oxidative stress reporter activation, active = hit call of the paper
# Conditions: 10 µM; exposure time: 24h
# Summary of the method: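 Each value is the replicate median of a per-plate modified Z-score for GFP intensity in HepG2 Srxn1-GFP BAC reporter cells. The cells (20,000 per well, 96-well plates, three replicate plates) received compound at 10 μM together with an NRF2 activator at 30 nM for 24 h, in ≤0.1% DMSO. Cytoplasmic GFP was quantified per cell from confocal images of formaldehyde-fixed, Hoechst-stained cells, leaving out images with fewer than 100 cells, and scaling used 1.4826 × median absolute deviation.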
row,SMILES,Srxn1-GFP intensity median modified Z-score
1,CCC(C)[C@H]1O[C@]2(C=C[C@@H]1C)C[C@@H]1C[C@@H](C/C=C(\C)[C@@H](OC3C[C@H](OC)C(O[C@H]4C[C@H](OC)[C@@H](O)[C@H](C)O4)[C@H](C)O3)[C@@H](C)/C=C/C=C3\CO[C@@H]4[C@H](O)C(C)=CC(C(=O)O1)[C@]34O)O2 (stereo partly specified) [euspeclibcmpd1285],16.3 (active)
2,CC(C)(O)C(Cl)(Cl)Cl [euspeclibcmpd1104],-0.138
3,C=C[C@H]1C[N@]2CC[C@H]1C[C@@H]2[C@@H](OC(=O)OCC)c1ccnc2ccc(OC)cc12 [euspeclibcmpd1022],-0.0707
4,CC=C(C)C(=O)O[C@H]1CC[C@@]2(C)[C@@H]3CC[C@H]4[C@]5(O)C[C@H](O)[C@@]6(O)[C@@H](CN7C[C@@H](C)CC[C@H]7[C@@]6(C)O)[C@]5(O)C[C@@]42O[C@]13O [euspeclibcmpd1469],0.0522
5,Nc1[nH]c(=O)n2c1C2 [euspeclibcmpd933],0.164
6,CS(=N)(=O)CCC(N)C(=O)O (stereo unspecified) [euspeclibcmpd1752],-0.455
7,C[C@@]12C(c3coc(O)c3)CC[C@]1(O)C1CC[C@@H]3C[C@@H](O)CC[C@]3(C)C1C[C@H]2O (stereo partly specified) [euspeclibcmpd2259],-0.638
8,C[C@H]1O[C@@H](O[C@H]2[C@@H](O)C[C@H](O[C@H]3[C@@H](O)C[C@H](O[C@H]4CC[C@]5(C)C6C[C@@H](O)[C@]7(C)C(c8coc(O)c8)CC[C@]7(O)C6CC[C@@H]5C4)O[C@@H]3C)O[C@@H]2C)C[C@H](O)[C@@H]1O (stereo partly specified) [euspeclibcmpd96],-1.88
9,C[C@@H]1O[C@@H](O[C@H]2CC[C@]3(C=O)C4CC[C@]5(C)C(c6coc(O)c6)CC[C@]5(O)C4CC[C@]3(O)C2)[C@H](O)[C@H](O)[C@H]1O (stereo partly specified) [euspeclibcmpd1374],7.48 (active)
10,C[C@@H]1O[C@@H](O[C@H]2C[C@@H](O)[C@]3(CO)C4C(CC[C@]3(O)C2)[C@@]2(O)CCC(c3coc(O)c3)[C@@]2(C)C[C@H]4O)[C@H](O)[C@H](O)[C@H]1O (stereo partly specified) [euspeclibcmpd1207],-1.16
11,C[C@H]1O[C@@H](O[C@H]2[C@@H](O)C[C@H](O[C@H]3[C@@H](O)C[C@H](O[C@H]4CC[C@]5(C)C6CC[C@]7(C)C(c8coc(O)c8)CC[C@]7(O)C6CC[C@@H]5C4)O[C@@H]3C)O[C@@H]2C)C[C@H](O)[C@@H]1O (stereo partly specified) [euspeclibcmpd95],-1.81
12,CC1OC(OC2C(O)CC(OC3C(O)CC(OC4CCC5(C)C(CCC6C5CCC5(C)C(c7coc(O)c7)C(O)CC65O)C4)OC3C)OC2C)CC(O)C1O (stereo unspecified) [euspeclibcmpd1936],2.78 (active)
13,CC1OC(OC2C=C3CCC4C(CCC5(C)C(c6ccc(=O)oc6)CCC45O)C3(C)CC2)C(O)C(O)C1O (stereo unspecified) [euspeclibcmpd1931],2.81 (active)
14,CO[C@H]1[C@H](O)[C@@H](O[C@H]2CC[C@]3(C=O)C4CC[C@]5(C)C(c6coc(O)c6)CC[C@]5(O)C4CC[C@@H]3C2)O[C@@H](C)[C@@H]1O (stereo partly specified) [euspeclibcmpd2165],3.39 (active)
15,CNNC [euspeclibcmpd2278],-0.486
16,O=C(O)CCC1NCC2CC1CN1CCCCC21 (stereo unspecified) [euspeclibcmpd2022],-0.148
17,O=C1CCCC2C3C[C@H](CN12)[C@@H]1CCCCN1C3 (stereo partly specified) [euspeclibcmpd1695],-0.101
18,CCC(=O)O[C@H]1CCC2C3CC=C4CC(=O)CC[C@]4(C)C3CC[C@@]21C (stereo partly specified) [euspeclibcmpd7],0.269
19,C[N+]1(C)C2CCC1CC(OC(=O)C(CO)c1ccccc1)C2 (stereo unspecified) [euspeclibcmpd790],-0.464

row,SMILES,Srxn1-GFP intensity median modified Z-score
1,CN1CCCCC1c1ccc(-c2cccnc2)nc1 (stereo unspecified) [euspeclibcmpd1697],-0.301
2,C[N+]12CCC(CC1)C(OC(=O)C(O)(c1ccccc1)c1ccccc1)C2 (stereo unspecified) [euspeclibcmpd67],0.0285
3,O=P1(N(CCCl)CCCl)NCCCO1 (stereo unspecified) [euspeclibcmpd2335],-0.33
4,N=c1nc[nH][nH]1 [euspeclibcmpd1771],-0.334
5,COc1ccc(C(=O)N2CCCC2=O)cc1 [euspeclibcmpd835],1.03
6,NC(Cc1ccc(N(CCCl)CCCl)cc1)C(=O)O (stereo unspecified) [euspeclibcmpd181],0.947
7,COc1cc2c(cc1OC)C1C(=O)c3ccc4oc(C(C)C)cc4c3O[C@@H]1CO2 (stereo partly specified) [euspeclibcmpd1384],0.895
8,COc1cc2c(cc1OC)C1C(=O)c3ccc4c(c3O[C@@H]1CO2)CC(C(C)C)O4 (stereo partly specified) [euspeclibcmpd1349],54.1 (active)
9,COc1cc2c(cc1OC)-c1c(oc3c4c(ccc3c1=O)OC(C(C)C)C4)CO2 (stereo unspecified) [euspeclibcmpd1802],-0.169
10,C=C(C)C1Cc2c(ccc3c(=O)c4c(oc23)COc2cc(OC)c(OC)cc2-4)O1 (stereo unspecified) [euspeclibcmpd1633],0.389
11,C=C(C)[C@H]1Cc2c(ccc3c2O[C@@H]2COc4cc(OC)c(OC)cc4C2C3=O)O1 (stereo partly specified) [euspeclibcmpd1688],63.1 (active)
12,CCC1(c2ccc(N)cc2)CCC(=O)NC1=O (stereo unspecified) [euspeclibcmpd20],-0.169
13,C[C@]12CCC(=O)C=C1CCc1ccc(O)cc12 [euspeclibcmpd2145],-0.0198
14,NC(=O)c1cc([N+](=O)[O-])cc([N+](=O)[O-])c1 [euspeclibcmpd211],1.85
15,CC(=O)O[C@H]1CC[C@@]2(C)C(=CCC3C2CC[C@]2(C)C(=O)CCC32)C1 (stereo partly specified) [euspeclibcmpd1015],-0.448
16,CC1[C@H](C)OC(=O)CC(O)CC(O)CC(O)CCC(O)C(O)C[C@]2(O)CC(O)C(C(=O)O)C(CC(OC3O[C@H](C)[C@@H](O)[C@H](N)[C@@H]3O)/C=C/C=C/C=C/C=C/CC/C=C/C=C/[C@H](C)[C@H]1O)O2 (stereo partly specified) [euspeclibcmpd218],0.964
17,c1ccc2c(c1)OCC(C1=NCCN1)O2 (stereo unspecified) [euspeclibcmpd1238],0.16
18,COc1cccc([C@]2(O)CCCC[C@H]2CN(C)C)c1 [euspeclibcmpd765],-0.221
19,NC(=O)C[S+]([O-])C(c1ccccc1)c1ccccc1 (stereo unspecified) [euspeclibcmpd2299],0.327

row,SMILES,Srxn1-GFP intensity median modified Z-score
1,O=C1C=C2C=CC3C[C@@]2(O1)[C@H]1CCCCN31 [euspeclibcmpd1211],9.38 (active)
2,CC1NCCc2cc(O)c(O)cc21 (stereo unspecified) [euspeclibcmpd2171],-0.549
3,CC[C@H]1C2CC3[C@@H]4N(C)c5ccccc5[C@]45C[C@@H](C2C5O)N3[C@@H]1O (stereo partly specified) [euspeclibcmpd1044],-0.296
4,Cc1[nH]c2ccccc2c1CN(C)C [euspeclibcmpd2173],-0.24
5,CN1C2C[C@H](OC(=O)C(CO)c3ccccc3)C[C@H]1[C@H]1OC21 (stereo partly specified) [euspeclibcmpd266],-0.44
6,Cc1cccc(C)c1N=C1NCCCS1 [euspeclibcmpd416],-0.674
7,CC(C)=CC1C(C(=O)OCc2cccc(Oc3ccccc3)c2)C1(C)C (stereo unspecified) [euspeclibcmpd1161],-0.28
8,CCOC(=O)C1C(C=C(C)C)C1(C)C (stereo unspecified) [euspeclibcmpd1522],0.0825
9,C=C/C=C\CC1=C(C)C(OC(=O)C2[C@@H](C=C(C)C)C2(C)C)CC1=O (stereo partly specified) [euspeclibcmpd1257],2.3 (active)
10,O=C(O)CCCc1ccc(N(CCCl)CCCl)cc1 [euspeclibcmpd51],-0.412
11,C=C[C@H]1C[N@@]2CC[C@H]1C[C@H]2[C@H](O)c1ccnc2ccccc12 [euspeclibcmpd2388],-0.0385
12,O=[N+]([O-])O[C@H]1CO[C@H]2[C@@H]1OC[C@H]2O[N+](=O)[O-] [euspeclibcmpd166],-0.506
13,O=[N+]([O-])O[C@@H]1CO[C@H]2[C@@H]1OC[C@@H]2O [euspeclibcmpd605],3.27 (active)
14,Cc1cc(OC(=O)N2CCCCC2)c(C(C)C)cc1[N+](C)(C)C [euspeclibcmpd1842],0.636
15,COc1ccc(O)c(C(C)(C)C)c1 [euspeclibcmpd2212],0.639
16,O=C1c2ccccc2-c2cccc3cccc1c23 [euspeclibcmpd1379],0.148
17,C=C(C)c1cc2cc(C(C)=O)c(O)cc2o1 [euspeclibcmpd1716],10.1 (active)
18,O=C(O)CCCO [euspeclibcmpd2162],-0.552
